MITF inh = MITF inhibitors, primary screen, biochemical, AlphaScreen, human; Microphthalmia-associated transcription factor (Homo sapiens), O75030; AlphaScreen MITF homodimerization, bead proximity signal; inhibition, % at 2.6 µM; 0.91% of 650,000 active; in the data active = inhibition above about 50%;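 note: 0% = vehicle wells with protein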
GPR151 ag = activators of human GPR151, primary screen, cell-based, PathHunter beta-arrestin, luminescence. G-protein coupled receptor 151 (Homo sapiens), Q8TDV0. AID 1508602, 2020. 1% of 650,000 active. activation, % at 11.2 µM. PathHunter beta-arrestin GPR151 cells; in the data active = activation above about 4.9%;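 note: 0% = median of compound wells and 100% = cells with positive control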
TEAD-YAP inh = TEAD-YAP interaction inhibition, primary screen, TEAD-YAP interaction inhibitor project, luminescence, HEK-TIYL cells. TEAD-Gal4/YAP UAS-luciferase luminescence. inhibition, % at 9.12 µM. 1.4% of 640,000 active. AID 1259422, 2018; in the data active = inhibition above about 32%;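 note: 0% = median of test compound wells and 100% = reference inhibitor wells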
FBW7 act = FBW7 E3 ligase activators, primary screen, biochemical, AlphaScreen, human; normalized activity (activation), % at 26.1 µM; 0.13% of 650,000 active; AlphaScreen FBW7–phospho-cyclin E peptide binding, activator screen; AID 1259310, 2017; F-box/WD repeat-containing protein 7 (Homo sapiens), Q969H0; in the data active = normalized activity above about 1.9%;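 note: purified mutant Fbw7 with reduced substrate affinity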
Target sequence (Q969H0 whole entry, looked up): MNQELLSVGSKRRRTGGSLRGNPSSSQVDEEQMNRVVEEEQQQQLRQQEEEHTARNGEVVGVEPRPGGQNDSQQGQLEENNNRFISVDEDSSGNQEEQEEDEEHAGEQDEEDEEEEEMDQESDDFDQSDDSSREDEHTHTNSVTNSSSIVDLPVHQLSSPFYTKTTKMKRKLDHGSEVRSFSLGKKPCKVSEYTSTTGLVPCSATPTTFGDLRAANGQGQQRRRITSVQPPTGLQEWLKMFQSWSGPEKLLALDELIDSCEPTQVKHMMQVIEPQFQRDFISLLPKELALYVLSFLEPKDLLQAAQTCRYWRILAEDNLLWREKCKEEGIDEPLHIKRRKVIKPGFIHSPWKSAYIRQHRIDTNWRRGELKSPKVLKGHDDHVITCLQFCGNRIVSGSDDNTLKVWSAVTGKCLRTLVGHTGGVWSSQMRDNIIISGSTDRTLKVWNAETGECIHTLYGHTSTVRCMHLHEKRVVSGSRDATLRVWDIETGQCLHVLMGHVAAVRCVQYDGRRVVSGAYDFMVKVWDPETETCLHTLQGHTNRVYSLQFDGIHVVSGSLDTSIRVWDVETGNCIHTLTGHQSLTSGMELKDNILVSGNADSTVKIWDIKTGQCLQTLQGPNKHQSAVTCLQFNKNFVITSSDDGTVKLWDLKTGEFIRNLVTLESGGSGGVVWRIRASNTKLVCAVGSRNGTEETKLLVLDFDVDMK
Starred values were filed as active, the others as inactive. Sampled rows, rich in hits. Any-hit rate of the full collection: about 3.4%.

SMILES	MITF inh	GPR151 ag	TEAD-YAP inh	FBW7 act
Cc1cc(C)cc(NC(=O)c2ccc(S(=O)(=O)N3CCCCC3)cc2)c1	8	0	2	0
Cc1ccc(-c2ncn(-c3ccc(Nc4ncc5cccc(-c6ccc(C)nc6)c5n4)cc3)n2)cn1	6	2	7	2.3*
COc1ccc2c(c1)CC(c1nc3ccc(-c4cn[nH]c4C)cc3c(=O)[nH]1)CO2 (centres undefined)	4	0	32*	0
CCOc1ccc2[nH]cc(NC(=O)NCCCN3CCOCC3)c(=O)c2n1	4	0	5	0
CCOc1cc(C=O)ccc1OCC(=O)OC	9	1	-7	0
Cc1ccc(C=Nc2ccccc2C(N)=O)s1	4	0	36*	0
O=C(Nc1nc2c(s1)CCCC2)c1cc(F)c(F)c(F)c1F	1	3	48*	0
CCOC(=O)c1[nH]c(C)c(C(=O)Nc2ccccc2OC)c1C	17	-1	59*	1
CCOc1ccc(CN2CCN(Cc3ccccc3OC)CC2)cc1	44	1	9	0
O=C(CSc1nc2cc(Cl)ccc2s1)NC1CCCCCC1	1	0	5	0
Cc1ccc(C(=O)NC2CCCCCC2)cc1	-7	-4	49*	0
Cn1cc(-c2ccc3cnc(Nc4ccccc4)cc3c2)cn1	17	-1	36*	1
O=C(Nc1cccc2ccccc12)c1ccccc1I	-1	2	4	0
O=C1c2ccccc2C(=O)C2C(NCC(O)CCl)=CC=CC12 (centres undefined)	27	1	-28	-1
O=C(NC1c2ccccc2-c2ccccc21)c1ccccc1	-18	0	-2	0
CCn1nc(CCC(=O)O)c2ccccc2c1=O	-9	-1	2	0
CCOC(=O)c1c(C)oc2cc(C)c(NS(=O)(=O)c3cccs3)cc12	5	1	46*	0
CCc1nc2ccccc2n1CC(O)COc1c(C)cc(C)cc1C (centres undefined)	-9	2	-8	0
CC1(C)Oc2ccc3ccc(=O)oc3c2C/C1=N\Nc1ccccc1	2	-1	49*	1
Cc1cc(C)n(CC(O)COc2ccc(C(=O)c3ccccc3)cc2)n1 (centres undefined)	16	0	-21	0
COc1ccc(C(=O)NC2CC2)cc1OC1CCN(C2CCCCCC2)CC1	3	0	0	0
CC1=NN(C(=S)c2ccccc2)C(C)(O)C12CC2 (centres undefined)	2	-3	33*	0
CCn1c(CNC(=O)c2ccc(OC)cc2)nnc1SCC(=O)Nc1ccccc1C	16	1	17	0
COc1cccc(OC)c1C(=O)N=c1sc2ccccc2n1C	-4	0	-1	0
CC(C)[C@@H](CO)Nc1ccnc2c(-c3ccccc3F)cnn12	10	3	56*	0
SMILES	MITF inh	GPR151 ag	TEAD-YAP inh	FBW7 act
Cc1cc(C)c2c(N)c(-c3nc4ccccc4[nH]3)sc2n1	-4	-4	-42	0
COc1ccccc1CN(Cc1cc2cccc(C)c2n2nnnc12)C(=O)c1ccncc1	-1	0	34*	0
O=C(O)c1cccc(COc2ccc(I)cc2)c1	-5	-8	65*	0
CCOc1ccc(-c2nc(CSCC(=O)NCCN3CCCC3)c(C)o2)cc1	-4	1	34*	0
CCCCc1ccc(-c2nc(Nc3ccc(OCc4ccccc4)cc3)c3ccccc3n2)cc1	-8	2	35*	0
COc1ccccc1/C=C1\C(=O)ON=C1C	71*	2	-2	0
COc1cc(OCc2cccc(C(=O)O)c2)ccc1C=C1C(=O)NC(=S)NC1=O	-6	-7	86*	0
CCOC(=O)c1cc2c(c(CSc3nc4ccccc4c(=O)n3Cc3cccs3)c1)OCOC2	1	1	-9	0
COc1ccccc1C(=O)Nc1cc(-c2nc3cc(C(C)C)ccc3o2)ccc1Cl	0	0	35*	0
C(=N\N1CCOCC1)/c1c(-c2ccccc2)[nH]c2ccccc12	15	0	31	0
COc1cc(Nc2nc(Nc3ccc(-n4ccnc4)cc3)nc3c2ncn3-c2ccsc2)cc(OC)c1OC	-3	0	44*	0
NC(CO)C(=O)NNCc1ccc(O)c(O)c1O (centres undefined)	88*	2	-6	0
Cc1ccccc1C(=O)Nc1ccccc1-c1nnn(CC(=O)NC2CCCCC2)n1	10	-1	1	0
Fc1ccc(-c2nnc3sc(CN4CCc5ccccc5C4)cn23)cc1	15	0	1	0
C[n+]1ccccc1NCCCN1CCOCC1	-4	-1	3	3.8*
O=C(NC1CC1)c1cncc(-c2cccs2)c1	18	0	-7	0
O=S(=O)(c1ccc2ccccc2c1)N1CCN(Cc2ccccc2)CC1	21	2	4	0
N#Cc1c(-c2ccc(Cl)cc2)[nH]c(=S)[nH]c1=O	-2	0	-7	0
COc1ccc(-c2cn3nc(N4CCCC(C(=O)O)C4)sc3n2)cc1 (centres undefined)	42	0	-4	0
Cc1ccc(S(=O)(=O)Nc2ccccc2C(=O)Nc2ccc(-c3nc4ccc(C)cc4s3)cc2)cc1	5	-1	-3	1
Cc1nn2c(=O)c3c4c(sc3nc2n(-c2ccccc2)c1=O)COC(C)(C)C4	-1	0	6	0
COCCN(C(=O)CC1(c2ccccc2C)CC(=O)N(Cc2cccnc2)C1=O)C(C)C (centres undefined)	25	0	3	0
Cc1cc(N2CCCC2)c(C)cc1/C=C\[N+](=O)[O-]	-3	1	54*	0
CC(C)N(CCNc1nc(Nc2ccccn2)nc2c1ncn2C(C)C)C(C)C	-1	0	43*	0
CCCC[n+]1ccccc1/C=C1\Sc2ccccc2N1CC	3	0	89*	0
CNC(=S)N1CCC(NC(=O)C(Cc2ccc(OC)cc2)NC(C)=O)CC1 (centres undefined)	5	3	-15	2.4*
O=C(NC1CC1)c1ccc(-c2nc(NC3CC3)c3ncn(-c4ccccc4)c3n2)cc1	-14	0	33*	0
CNC(=O)CSc1nnc(COc2ccccc2OC)n1C	-8	0	2	0
COc1ccc(/C=C2/C(=O)ON=C2C)cc1	27	0	9	0

Compound activity (PubChem BioAssay)
